# Only a selection was taken, and hits are over-represented in it overall.
# Pf Dd2 inh: Plasmodium falciparum Dd2 growth inhibition | P. falciparum Dd2 growth, SYBR Green, 72 h | Potency, µM (highest dose often 28.9 µM), without a hit: at the highest dose activity, negative = inhibition, usual class: inhibitors | 120,000 tested, 4.3% active | AID 1347417; active means well fitted inhibition curve with a large enough effect;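 further: plate controls were DMSO vehicle for no effect and reference drug for full effect; nearly all actives have a fitted effect of over 65% in size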
#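 Infected erythrocytes (Dd2, 0.3% parasitemia, 2.5% hematocrit final) are added to compound in RPMI-1640/Albumax II medium, grown 72 h at 37C in low oxygen, then lysed with saponin/Triton-X containing SYBR Green and read by fluorescence.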
# Active calls of the source: *; i = inactive; [ ] = another dose, or the depositor's remark. Potency means the concentration at half of the fitted maximal effect.
SMILES,Pf Dd2 inh
COc1ccc(C(=O)N2CCC3(CC2)COc2ccccc2CN3)cc1,1.4µM*
CCc1ccc2c(c1)c(=O)c(C(=O)c1ccc(C)cc1)cn2CC(=O)Nc1ccccc1C,-2%
COCC1CN(Cc2cccc3[nH]ccc23)CC12CCNCC2 (centres undefined),i
Cc1ccc2c(C(=O)N3CCOCC3)cnn2c1,4%[44.1 µM]
O=C(NC1CCCC1)N1CCC2(CC1)CC(N(Cc1ccc(F)cc1)C1CC1)CCO2 (centres undefined),4.5µM*
CC(C)(C)C(=O)N1C[C@H]2OC(=O)N(CCc3cccc(Cl)c3)[C@H]2C1,6%
O=C1[C@@H]2C[C@@H](CN2C(=O)Cc2ccccc2)Oc2ccccc2N1CC1CC1,-22%[44.1 µM]
O=C(N[C@@H]1CN(C(=O)Nc2ccc(OC(F)(F)F)cc2)CCC[C@H]1O)c1ccc(OCCN2CCOCC2)cc1,i
COc1ccc(-c2ccccc2)cc1N1C(=O)[C@@H]2C[C@H]1CN2C(=O)[C@@H](C)O,-2%
CCC1CCCCN1CCCNC(=O)c1ccc2c(c1)sc1nc(-c3ccc(F)cc3)cn12 (centres undefined),1µM*
CC(=O)N1CCN(c2nc3c(s2)CC(C(=O)NC2CCCCC2)CC3)CC1 (centres undefined),i
CC(=O)c1ccc(N2CCN(S(=O)(=O)c3ccc4[nH]c5c(c4c3)CCCCC5)CC2)cc1,i
COc1ccc(C(=O)N2CCC3(CC2)C(OC)CN3c2cccc(F)c2)c(OC)c1 (centres undefined),-28%
COc1ccc(CN2CCOC[C@H]2c2ncc(-c3ccc(C)cc3)[nH]2)cc1,-1%[44.1 µM]
CCOCC(=O)N1CCC2(CC1)CC(N(Cc1ccc(F)cc1)C1CC1)CCO2 (centres undefined),-33%
COc1cccc(CN2CCc3nn(C)c(=O)n3CC2)c1OC,40%
Cc1cc(Cl)ccc1NS(=O)(=O)c1ccc2c(c1)CCN2S(C)(=O)=O,0%
O=C1NC(=NC2CCCC2)C2(CCN([S+](=O)([O-])c3ccccc3)C2)N1c1cc(F)cc(F)c1 (centres undefined),-14%
COc1ccc(NC(=O)c2ccc3c(c2)OCCN(Cc2ncccn2)C3)cc1F,i
c1ccc(OCc2cc(CC3(NCc4cccc5c4OCO5)COC3)no2)cc1,i
COc1cccc(C(=O)N2CCCN(c3cc(-c4ccc(Cl)cc4)[nH]n3)CC2)c1,4µM*
O=C1[C@@H]2C[C@@H](CN2C(=O)C2CC2)Oc2ccccc2N1Cc1ccccc1,i
Cc1cc(-c2ccc(S(=O)(=O)NC3CCOC4(CCOCC4)C3)o2)on1 (centres undefined),15%
CCc1ccc(NC(=O)c2cnn(-c3c(C)cccc3C)c2C2CCN(C(=O)OC(C)(C)C)CC2)cc1,-10%
COc1cccc(CNC(=O)[C@@H]2C[C@@H](O)CN2C2CCN(C(=O)c3ccco3)CC2)c1,i
SMILES,Pf Dd2 inh
O=C(N[C@H]1CCN2C(=O)N(c3ccccc3)C(=O)[C@@H]2C1)C1CCCC1,-13%[44.1 µM]
COc1ccc(C(=O)NC(C(=O)NC(C)C(C)C)C2CCN(C(=O)c3ccc(C)cc3)CC2)cc1 (centres undefined),2.5µM*
Cc1nc(C)c(CN(C)C2CCCN(CCc3ccccc3)C2)nc1C (centres undefined),-16%
O=C(COc1ccccc1)Nc1ccc2nc(SCC(=O)N3CCOCC3)sc2c1,i
COC(=O)c1c(NC(=O)c2ccc(OC)cc2OC)sc2c1CCCCC2,33%
O=C(O)CCC1CCN(C(=O)c2ccccc2F)CC1,3%
CCn1cc(CN2CCC3(CCC3NC(=O)COC)CC2)cn1 (centres undefined),-7%
Cc1ccc(-c2[nH]c3ccccc3c2SCCNC(=O)c2ccc(S(=O)(=O)N(C)C)cc2)cc1,8.9µM*
O=C(NCc1ccccn1)c1csc(N2CCN(c3ccccc3)CC2)n1,i
c1cnc2c(c1)ncn2C1CCCCC1,-18%[44.1 µM]
O=C(c1ccc(=O)[nH]c1)N1C[C@@H](CO)[C@H](c2ccccn2)C1,11%
O=[S+]([O-])(Nc1cccnc1)c1ccc2c(c1)OCCN(Cc1ccsc1)C2,-22%[44.1 µM]
O=C(c1ccccn1)N1CCC2(CC1)CC(Cc1nc(-c3cnccn3)no1)CCO2 (centres undefined),-10%
CCNC(=O)CCc1c(C)nn(-c2ccccc2)c1Oc1ccc(F)cc1F,-4%
CC(C)NC(=O)N1CCCCCCNC(=O)[C@@H]2CCCC[C@@H]21,1%
Cc1ccc(-c2nnc(Nc3ccc(OC(F)(F)Cl)cc3)c3ccccc23)cc1S(=O)(=O)NC(C)(C)CO,13µM*
CCN(CC)C(=O)C(C)[C@@H]1CC[C@@]2(C)Cc3sc(NC(=O)C4CC4)nc3[C@@H](C)[C@@H]2[C@H]1O (some centres undefined),32%
Cc1ccccc1C(=O)N(C)CC1CCOCC1,0%
COc1cccc(S(=O)(=O)N2CCOCCNC(=O)[C@@H]3CCC[C@@H]32)c1,6%
O=C(CN1CCOCC1)N1CCNc2cnc(Nc3ccc(-n4ccnc4)cc3)nc2C1,12%[44.1 µM]
CCc1cccc(C)c1NC(=O)Cn1cccc1-c1nc(-c2ccc3c(c2)OCO3)no1,-11%
Cc1cccc(OCCc2noc(C3CCCCN3S(C)(=O)=O)n2)c1 (centres undefined),-18%
CN(C)c1cccc(NC(=O)Cc2c[nH]c3ncc(-c4cccnc4)cc23)c1,i
Cc1cc(=O)n(CC(=O)Nc2ccc(F)c(Cl)c2)c(N2CCc3ccccc3C2)n1,i
COCCN1C(=O)c2ccccc2C(C(=O)NCCc2ccc(OC)cc2)C12CCCC2 (centres undefined),i
SMILES,Pf Dd2 inh
CCOC(=O)c1c(NC(=O)COc2ccc(Cl)cc2C)sc2c1CCCCC2,-7%
Cn1ccnc1C(=O)N1CCC(N2C[C@H](O)C[C@H]2C(=O)NC2CCCCC2)CC1,-7%
Cc1ccc(NC(=O)c2cn(-c3ccccc3)nc2-c2ccccc2)cc1,-28%
O=C(c1ccc(Cl)cc1)N1CC2(CCN(C3CCCCC3)C2)Cc2ccccc21 (centres undefined),10µM*
CCn1nccc1C(=O)N1CCC(Cc2noc(C3CCOCC3)n2)C1 (centres undefined),8%
COc1cccc(N2C(=O)CSC23C(=O)N(CC(=O)Nc2cc(C)ccc2C)c2ccccc23)c1 (centres undefined),8.9µM*
O=C(Cn1ncc2c3ccccc3n(Cc3ccccc3F)c2c1=O)NCCCc1ccccc1,4%
COc1ccccc1NC(=O)C1=C(C)Nc2nnnn2C1c1ccc(C(F)(F)F)cc1 (centres undefined),-16%
O=C(Cn1c(-c2cccs2)cc2ccccc21)NCCCN1CCN(c2ccccc2F)CC1,8.9µM*
CCN1CCN(C(=O)c2coc(COc3ccc4c(c3)OCO4)n2)CC1(C)C,1%
CC1=C(C(=O)OCc2ccccc2)C(c2cccc(Cl)c2Cl)CC(=O)N1 (centres undefined),17%
CCOc1ccc2c(n1)CCN(C(=O)c1ccccc1OC)C2,20%
Cc1ccc(F)cc1S(=O)(=O)N1CCC(n2cnnc2C(C)C)CC1,i

# Compound activity as filed in PubChem.
